High-throughput results deposited in PubChem by several laboratories.
Most compounds without a hit are left out; they make up all but 2.6% or so of the library.
CF NFkB block – blocks PAF-induced NF-kB reporter in cystic fibrosis cells; KKLEB NF-kB-GFP reporter, GFP fluorescence overnight; inhibition, % at 5 µM; actives 0.86% (n = 360,000);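 active means at least 50% inhibition at 5 µM, scaled per plate between neutral and stimulator controls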;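 further: PAF is a Pseudomonas aeruginosa culture filtrate used as stimulus; plate controls were PAF-stimulated DMSO wells for no effect and unstimulated DMSO wells for full effect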
TROY signal inh – blocks TROY-dependent signaling in reporter cells | AID 1347056 | Q293 LMP1-TROYcd NF-kB luciferase reporter, 4 h | actives 0.98% (n = 360,000) | inhibition, % at 10 µM;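 active means compounds whose plate-normalised and pattern-corrected inhibition of the luciferase reporter signal at the single screening dose is 50% or more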
LGR2 antag – Drosophila LGR2 receptor signaling inhibition; AID 720647; inhibition, % at 9.99 µM; actives 0.35% (n = 380,000); HEK293 LGR2, CRE-luciferase, bursicon-stimulated, 4 h;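 active means drop in luminescence signal, shown as inhibition above about 50% in the replicate tests, limit read from the data, passing the limit was not always enough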;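 further: agonist challenge used bursicon conditioned medium at about half maximal strength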
TWEAK Fn14 block – inhibitors of TWEAK-Fn14 interaction signaling. inhibition, % at 10 µM. TWEAK-stimulated Fn14 reporter cells, luciferase luminescence, 8 h. actives 2% (n = 360,000); in the data active means inhibition above about 50%
KKLEB tox – counter-screen for CF NF-kB inhibitors: cytotoxicity; KKLEB CF airway cells viability, ATPlite luminescence, overnight; stronger effect = lower value; cells stimulated with P. aeruginosa culture filtrate; activity change (cytotoxicity), % at 5 µM; actives 0.36% (n = 360,000);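 active means corrected activity change at or below -50% at 5 µM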
EWS-Fli inh – inhibitors of EWS/Fli oncoprotein transcriptional activity; actives 0.67% (n = 350,000); A673 NR0B1-luciferase reporter, viability-normalised; inhibition, % at 12.6 µM;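 active means mean inhibition of at least 50% after viability correction, with every replicate also passing that limit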;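 further: firefly luciferase signal divided by Alamar Blue viability fluorescence both relative to DMSO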
An asterisk follows results filed as active; . = not tested or not shown.

SMILES	CF NFkB block	TROY signal inh	LGR2 antag	TWEAK Fn14 block	KKLEB tox	EWS-Fli inh
CCCNC(=O)N(C)C[C@@H]1Oc2cc(C3=CCCC3)ccc2S(=O)(=O)N([C@H](C)CO)C[C@H]1C	.	.	1	.	.	-18
O=C(CC(c1ccccc1)c1ccccc1)Nc1ccc2c(c1)OCCO2	10	22	.	52*	-5	.
COc1ccc(C#Cc2ccc3c(c2)[C@H]2[C@H](CCN2C(=O)c2ccccn2)[C@H](CO)N3)cc1	.	.	-8	.	.	.
Cc1ccnc(NC(=O)c2ccc3c(c2)NC(=O)C(C)S3)c1 (stereo unspecified)	14	44	48	67*	-15	36
C[C@@H]1CN([C@@H](C)CO)C(=O)c2cc(NC(=O)Nc3ccc(C(F)(F)F)cc3)ccc2O[C@@H](C)CCCCO[C@H]1CN(C)S(=O)(=O)c1ccc(F)cc1	.	.	8	.	.	6
Cc1ccccc1-c1cnc2c(c1)C(=O)N([C@@H](C)CO)C[C@@H](C)[C@@H](CN(C)C(=O)c1ccccc1)O2	.	.	1	.	.	-19
CC(C)c1ccc(/C=C/C(=O)Nc2nc3ccc([N+](=O)[O-])cc3s2)cc1	-3	-19	.	-10	-5	.
c1ccc(-c2csc3ncnc(NCCN4CCOCC4)c23)cc1	33	27	.	13	-13	.
CN(C)CC(=O)N[C@H]1CC[C@H](CCn2cc(C3CC3)nn2)O[C@@H]1CO	.	.	-6	.	.	6
COc1ccc(NC(=O)N(C)C[C@H]2Oc3ccc(NC(=O)C4CCCCC4)cc3C(=O)N([C@@H](C)CO)C[C@@H]2C)cc1	.	.	-3	.	.	-11
O=C(Nc1ccc(Cc2ccncc2)cc1)C1CCC(N2C(=O)C3C4C=CC(C5CC45)C3C2=O)CC1 (stereo unspecified)	8	53*	.	47	-3	.
C/C=C/c1ccc([C@H]2[C@@H](CNC(=O)CC)N(Cc3ccccn3)[C@H]2CO)cc1	.	.	1	.	.	2
O=C(c1ccc(C(F)(F)F)cc1)N1CCC(=O)N(C(CO)Cc2ccccc2)CC1 (stereo unspecified)	19	-29	-4	70*	4	4
O=C(Nc1ccc(F)cc1)N[C@@H]1CC[C@H](CCNS(=O)(=O)c2cccc(Cl)c2)O[C@@H]1CO	.	.	6	.	.	4
Cc1nc2sc(-c3ccccc3)cc2c(=O)n1N	-38	61*	81*	94*	-11	69*
Cc1ccc(C(=O)NCC(=O)OCC(=O)c2cc(C)n(Cc3ccco3)c2C)cc1	-1	-20	3	-27	-2	-5
COc1cccc(-c2cnc3c(NC=O)cc(-c4cccc(NC(C)=O)c4)cn23)c1	15	61*	-49	30	-14	8
COc1ccc(NC(=O)CSc2nnc(-c3cccc(O)c3)o2)cc1	-20	-27	-7	4	-4	-47
O=C(C[C@@H]1C=C[C@@H](NC(=O)Nc2ccc(C(F)(F)F)cc2)[C@@H](CO)O1)NCCN1CCCC1	.	.	3	.	.	0
O=C(Nc1ccccc1)N[C@@H]1CC[C@@H](CCNS(=O)(=O)c2cccc(F)c2)O[C@@H]1CO	.	.	9	.	.	-8
O=[N+]([O-])c1ccc(/C=N/n2c(CO)nc3ccccc32)s1	22	-8	5	-9	-8	.
COc1ccc(S(=O)(=O)Nc2ccccc2OC)cc1NC(=O)c1cc2ccccc2oc1=O	58*	-51	-54	13	-55*	.
Cc1ccc(S(=O)(=O)/N=C2/C=C(Sc3ncn[nH]3)C(=O)c3ccccc32)cc1	100*	38	.	95*	-58*	.
O=C(Nc1ccc(Cl)cn1)c1ccc(Oc2ccccc2)cc1	6	-8	-30	-4	-13	-55
C(=N\Nc1nc2ccccc2[nH]1)/c1c[nH]c2ccccc12	-55	-25	-58	51*	21	.
SMILES	CF NFkB block	TROY signal inh	LGR2 antag	TWEAK Fn14 block	KKLEB tox	EWS-Fli inh
C[C@H]1CN([C@@H](C)CO)C(=O)Cc2cc(NC(=O)Cc3ccccc3)ccc2O[C@H]1CN(C)C(=O)Nc1ccc2c(c1)OCO2	.	.	-4	.	.	-7
COC(=O)c1ccc2c(c1)C(=O)/C(=C/c1ccc(O)cc1)O2	-11	-68	-36	-22	-13	.
CC(C)(C)n1nnnc1C(c1cccc(C#N)c1)N1CCCc2ccccc21 (stereo unspecified)	5	38	8	50*	1	12
Cc1nc2c(o1)C(=O)c1ccccc1C2=Nc1ccccc1	89*	10	16	95*	-84*	2
CSc1nnc(NC(=O)c2nc(S(=O)(=O)Cc3cccc(C)c3)ncc2Cl)s1	90*	46	-8	94*	-50*	.
CCOC(=O)c1c(N)n(CCOC(=O)c2cccs2)c2nc3ccccc3nc12	50*	23	-10	-14	-38	.
CO[C@H]1CN(C)C(=O)c2ccc(NS(=O)(=O)c3ccc(C)cc3)cc2OC[C@@H](C)NC[C@H]1C	.	.	-13	.	.	-5
COc1ccc(N=C2NC(=O)/C(=C/c3ccc(O)c(OC)c3)S2)cc1	57*	8	24	44	-7	21
C[C@H]1CN([C@@H](C)CO)C(=O)c2cc(NC(=O)CCN3CCOCC3)ccc2O[C@H]1CN(C)CC1CCCCC1	.	.	5	.	.	-1
Nc1c(C(=O)NCc2ccco2)c2nc3ccccc3nc2n1CCc1ccccc1	-19	66*	16	72*	-1	0
O=C(Nc1cccc(F)c1)N1CC(=O)N2[C@@H](CO)[C@H](c3ccc(-c4ccccc4)cc3)[C@@H]2C1	.	.	3	.	.	1
O=C(COC(=O)c1ccc2c(c1)OCCO2)Nc1cccc(S(=O)(=O)N2CCOCC2)c1	-1	56*	20	26	11	-1
C[C@@H]1CN([C@H](C)CO)C(=O)c2cc(NC(=O)Nc3cccc4ccccc34)ccc2O[C@H]1CN(C)CC1CCCCC1	.	.	-17	.	.	22
C[C@@H]1CCCCO[C@H](CN(C)C(=O)CCCN(C)C)[C@H](C)CN([C@H](C)CO)C(=O)c2cc(NC(=O)C3CCCCC3)ccc2O1	.	.	-17	.	.	0
Cn1nnnc1Sc1ncnc2scc(-c3ccsc3)c12	47	33	74*	72*	7	22
COc1c(S(=O)(=O)N2CCCCC2)ccc2c(S(=O)(=O)N3CCCCC3)cccc12	11	43	.	64*	7	.
CC(C)COc1ccc(C(=O)N(Cc2ccco2)C2CCS(=O)(=O)C2)cc1 (stereo unspecified)	0	.	.	73*	1	.
O=C(CSc1nc2cc(Cl)ccc2s1)N1CCN(C(=O)c2ccco2)CC1	-4	-5	.	4	-2	.
Cc1ccccc1OCC(O)CNC1CCC(NCC(O)COc2ccccc2C)CC1 (stereo unspecified)	38	11	13	-37	-37	69*
COc1ccc(CNCCC(c2ccc(OC(C)C)cc2)C(C)C)cc1OC (stereo unspecified)	9	14	.	-2	-9	.
